Measurements: PubChem BioAssay (Tox21)
Where “and” joins values, the source holds several entries; their conditions need not be identical. Identical values can stand only once. Records with an inconclusive call do not appear. Some structures have more than one record in an assay (separate samples or runs), and their calls can disagree. Calls of active or inactive are those of the source. Unless noted, calls come from the whole dose curve; as a rule, active = well fitted curve in the direction sought with a large enough effect in the repeat runs; inconclusive = weak or mixed curves; inactive = no such curve, though single readings can be large; an effect the other way counts as inactive or inconclusive.

Experiments:
[1] = qHTS assay to identify small molecule agonists of the constitutive androstane receptor (CAR) signaling pathway - cell viability counter screen (AID 1224836); note: nearly all actives have a fitted effect of over 45% in size; note: potency is the fitted concentration of half-maximal effect
How it was run: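 Using CellTiter-Fluor, viability of HepG2 cells harbouring hCAR and CYP2B6-2.2kb was measured following 23 h incubation with a 15-concentration compound series plus PK11195 (0.75 uM final).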

[2] = qHTS assay to identify small molecule antagonists of the constitutive androstane receptor (CAR) signaling pathway - cell viability counter screen (AID 1224837); note: nearly all actives have a fitted effect of over 45% in size; note: potency is the fitted concentration of half-maximal effect
How it was run: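 Read-out: CellTiter-Fluor fluorescence after 23 hr at 37 C/5% CO2. Cells: HepG2 double-stable for hCAR and CYP2B6-2.2kb. Compounds tested at 15 concentrations in the presence of CITCO, final concentration 50 nM.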

[3] = qHTS assay to identify small molecule antagonists of the estrogen related receptor signaling pathway with the pleiotropic PPARgamma coactivator (PGC) from Tox21 10K library - cell viability counter screen (AID 1224840; active = well fitted cell-killing curve with a large enough effect in the repeat runs, not every such curve was filed as active; note: nearly all actives have a fitted effect of over 40% in size; note: potency is the fitted concentration of half-maximal effect)
How it was run: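 Fluorescence read-out of CellTiter-Fluor viability reagent, added after cells had been exposed to compound in DMSO for 17.5 h at 37 C; 30 min development at 37 C/5% CO2. Cells: PGC/ERR line, 2,000/well.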

[4] = qHTS assay to identify small molecule antagonists of the estrogen related receptor signaling pathway with the pleiotropic PPARgamma coactivator (PGC) from Tox21 10K library (AID 1224841; call rule not given here; note: actives are mostly falling curves and most rising ones were filed inactive; nearly all actives have a fitted effect of over 50% in size; note: potency is the fitted concentration of half-maximal effect)
How it was run: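 Luminescence read-out (One-Glo luciferase reagent, 30 min at room temperature) from PGC/ERR cells exposed to DMSO-dissolved test compounds for 18 h at 37 C; cells, 2,000 per well, had been preincubated 6 h before compound transfer.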

[5] = qHTS assay to identify small molecule agonists of the estrogen related receptor signaling pathway with the pleiotropic PPARgamma coactivator (PGC) from Tox21 10K library (AID 1224842); note: nearly all actives have a fitted effect of over 15% in size
How it was run: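 Luminescence from One-Glo (30 min, room temperature) measured after PGC/ERR cells had 18 h at 37 C with pinned compound (23 nL in DMSO). Cells had been seeded at 2,000 per well and pre-incubated 6 h.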

[6] = molecular target: Thyrotropin receptor (Homo sapiens) (UniProt P16473); assay: qHTS assay to identify small molecule agonists of the thyroid stimulating hormone receptor (TSHR) signaling pathway (AID 1224843; calls by dose curve; note: nearly all actives have a fitted effect of over 45% in size; note: potency is the fitted concentration of half-maximal effect)
How it was run: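 A cell-based cAMP HTRF format was run in TSHR-transfected HEK293 cells, 800 per well. Treatment: 30 min, room temperature. Detection: 1 h with labelled cAMP and anti-cAMP cryptate. Concentration-response over 15 points, three replicates.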

[7] = qHTS assay to identify small molecule agonists of the hypoxia (HIF-1) signaling pathway - cell viability counter screen (AID 1224844; calls by dose curve; note: nearly all actives have a fitted effect of over 50% in size; note: potency is the fitted concentration of half-maximal effect)
How it was run: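 CellTiter-Glo luminescence read-out, 30 min RT, taken in the same wells as the beta-lactamase HRE reporter assay; HRE-bla ME-180 cells, 0.5% dialyzed FBS, 17 hr compound treatment at 37C, 5% CO2.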

[8] = qHTS assay to identify small molecule agonists of H2AX (AID 1224845; active = well fitted activation curve with a large enough effect in the signal ratio in the repeat runs, not every such curve was filed as active; the % refers to the signal ratio; note: potency is the fitted concentration of half-maximal effect)
How it was run: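 Phospho-H2AX Ser139 measured by HTRF (ex 320 nm; em 665 and 620 nm) after 24 hr antibody incubation. Compounds, 15 concentrations, 0.76% DMSO, were applied to CHO-K1 cells for 3hr at 37C before lysis.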

[9] = molecular target: Nuclear receptor subfamily 1 group I member 3 (Homo sapiens) (UniProt Q14994); assay: qHTS assay to identify small molecule agonists of the constitutive androstane receptor (CAR) signaling pathway (AID 1224839); note: nearly all actives have a fitted effect of over 15% in size; note: potency is the fitted concentration of half-maximal effect;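 for activation: HepG2 cells stably carrying human CAR and a CYP2B6 luciferase reporter; series mostly up to about 92 µM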
How it was run: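 Double-stable HepG2 cells (hCAR, CYP2B6-2.2kb) seeded 4 h before compound addition. Exposure 24 h with 0.75 uM PK11195 final. Luciferase detected by ONE-Glo.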

[10] = molecular target: Nuclear receptor subfamily 1 group I member 3 (Homo sapiens) (UniProt Q14994); assay: qHTS assay to identify small molecule antagonists of the constitutive androstane receptor (CAR) signaling pathway (AID 1224838);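 note: HepG2 cells stably expressing hCAR with CYP2B6 luciferase reporter stimulated by CITCO; potency is the fitted concentration of half-maximal effect; nearly all actives have a fitted effect of over 40% in size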
How it was run: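 Read-out: ONE-Glo luciferase luminescence after 30 min at room temperature. HepG2-CYP2B6-hCAR double-stable cells, compounds in 15-point titration plus 50 nM CITCO final, 24 h at 37 C/5% CO2.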

Measured: Potency

Chain of Nuclear receptor subfamily 1 group I member 3 (Homo sapiens) (Q14994 whole entry, looked up): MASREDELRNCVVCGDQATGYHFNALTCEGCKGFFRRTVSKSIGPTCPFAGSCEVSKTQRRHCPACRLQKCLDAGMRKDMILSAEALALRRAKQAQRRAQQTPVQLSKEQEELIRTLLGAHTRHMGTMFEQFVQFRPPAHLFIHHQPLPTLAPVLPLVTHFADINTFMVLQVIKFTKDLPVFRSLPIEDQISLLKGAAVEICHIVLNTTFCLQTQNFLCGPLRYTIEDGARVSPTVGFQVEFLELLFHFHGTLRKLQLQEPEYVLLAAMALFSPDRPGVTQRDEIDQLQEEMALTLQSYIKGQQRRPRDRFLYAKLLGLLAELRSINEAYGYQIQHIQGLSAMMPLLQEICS
Chain of Thyrotropin receptor (Homo sapiens) (P16473 whole entry, looked up): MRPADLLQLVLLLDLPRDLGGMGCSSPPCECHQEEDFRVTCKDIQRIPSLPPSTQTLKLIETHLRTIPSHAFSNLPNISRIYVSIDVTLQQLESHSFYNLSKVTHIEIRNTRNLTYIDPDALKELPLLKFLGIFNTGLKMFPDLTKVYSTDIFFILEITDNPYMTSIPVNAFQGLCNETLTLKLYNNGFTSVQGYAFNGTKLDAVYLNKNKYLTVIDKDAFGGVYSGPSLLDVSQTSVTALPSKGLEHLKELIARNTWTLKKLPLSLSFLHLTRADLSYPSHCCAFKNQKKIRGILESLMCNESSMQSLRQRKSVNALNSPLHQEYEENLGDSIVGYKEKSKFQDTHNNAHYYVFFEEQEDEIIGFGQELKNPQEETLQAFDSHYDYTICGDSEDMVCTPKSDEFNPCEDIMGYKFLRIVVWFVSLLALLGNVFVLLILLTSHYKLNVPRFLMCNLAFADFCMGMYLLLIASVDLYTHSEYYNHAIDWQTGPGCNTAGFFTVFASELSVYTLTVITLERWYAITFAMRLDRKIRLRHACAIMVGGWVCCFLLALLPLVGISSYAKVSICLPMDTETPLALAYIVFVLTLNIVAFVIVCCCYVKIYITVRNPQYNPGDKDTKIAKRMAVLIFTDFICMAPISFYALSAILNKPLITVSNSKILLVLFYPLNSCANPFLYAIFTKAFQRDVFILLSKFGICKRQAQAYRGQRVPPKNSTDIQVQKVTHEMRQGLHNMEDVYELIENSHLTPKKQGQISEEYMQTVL

ClCCN1CCOCC1
not listed: [9] | [10]
inactive: all other assays above

O=C(Cl)c1ccc(Cl)cc1
inactive: [1] | [2] | [3] | [6] | [7] | [8]

COS(=O)(=O)c1ccc(C)cc1
inactive: [1] | [2] | [3] | [6] | [7] | [8]

c1cc[c]([Sb]([c]2ccccc2)[c]2ccccc2)cc1
inactive: [1] | [2] | [6] | [7]
active: [9] 15.4 µM

CC(=O)[O-].CC(=O)[O-].O.O.[Cd+2]
active: [1] 5.37 µM | [2] 6.76 µM | [3] 12 µM | [7] 34.2 µM | [8] 62.7 µM

CCCCCCCCCCCCCN1CC(C)OC(C)C1 (stereo unspecified)
inactive: [1] | [2] | [3] | [6] | [7] | [8]

CCC(C)c1cc(C(C)(C)C)cc(-n2nc3ccccc3n2)c1O (stereo unspecified)
active: [7] 19 µM
not listed: [6] | [9] | [10]
inactive: all other assays above

C=CC(=O)N(C)C
active: [4] 27.3 µM
not listed: [9] | [10]
inactive: all other assays above

ClC1=C(Cl)[C@]2(Cl)[C@@H]3[C@@H]4C[C@@H]([C@H]5O[C@@H]45)[C@@H]3[C@@]1(Cl)C2(Cl)Cl
inactive: [1] | [2] | [5]
active: [3] 61.1 µM | [4] 61.1 µM | [6] 1.93 µM | [8] 17.9 µM

O=[N+]([O-])O.O=[N+]([O-])O.[Cd]
active: [1] 7.7 µM | [2] 6.11 µM | [3] 3.06 µM

COc1ccc(N)cc1N
28.2 µM (active) and inactive: [3]
active: [1] 63.1 µM | [2] 70.8 µM
inactive: [5] | [7]

COC(=O)N(C(=O)N1COC2(C(=O)OC)Cc3cc(Cl)ccc3C2=N1)c1ccc(OC(F)(F)F)cc1 (stereo unspecified)
active: [4] 23.7 µM
not listed: [7] | [9] | [10]
inactive: all other assays above

N#CCc1ccc(Cl)cc1
not listed: [6] | [9] | [10]
inactive: all other assays above

CC(C)CC(C)N (stereo unspecified)
not listed: [9] | [10]
inactive: all other assays above

N#CC(Cl)Cl
inactive: [1] | [2] | [3] | [5] | [6] | [8]

CCSC(C)CC1CC(=O)C(/C(CC)=N/OC/C=C/Cl)=C(O)C1 (stereo unspecified)
active: [4] 2.11 µM
not listed: [9] | [10]
inactive: all other assays above

CN(CCCC(O)c1cccnc1)N=O (stereo unspecified)
inactive: [1] | [2] | [3] | [6] | [7] | [8]

CC(=O)[O-].CC(=O)[O-].[Hg+2]
active: [1] 7.7 µM | [2] 4.86 µM | [3] 2.73 µM | [7] 3.47 µM

CCOC(=O)c1ccccc1S(=O)(=O)NC(=O)Nc1nc(Cl)cc(OC)n1
inactive: [1] | [2] | [9] | [6] | [7] | [8]

FC(Cl)(Cl)Cl
inactive: [1] | [2] | [3] | [6] | [7] | [8]

CCN(CC)C(=S)[S-].CCN(CC)C(=S)[S-].[Zn+2]
inactive: [6]
active: [1] 3.04 µM | [2] 1.36 µM | [3] 2.41 µM

C[C@@H]1O[C@@H](O[C@@H]2C=C3CC[C@@H]4[C@H](CC[C@]5(C)[C@@H](c6ccc(=O)oc6)CC[C@]45O)[C@@]3(C)CC2)[C@H](O)[C@H](O)[C@H]1O
inactive: [9] | [5] | [8]
active: [1] 0.119 µM | [10] 84.1 nM | [4] 0.0237 µM | [7] 0.0268 µM

C[C@H]1O[C@@H](O[C@H]2[C@@H](O)C[C@H](O[C@H]3[C@@H](O)C[C@H](O[C@H]4CC[C@@]5(C)[C@H](CC[C@@H]6[C@@H]5CC[C@]5(C)[C@@H](C7=CC(=O)OC7)CC[C@]65O)C4)O[C@@H]3C)O[C@@H]2C)C[C@H](O)[C@@H]1O
active: [1] 0.0975 µM | [10] 77.4 nM and 422 nM | [4] 97.5 nM and 168 nM | [7] 98.3 nM and 190 nM
inactive: [9] | [5] | [6] | [8]

[Cd+2].[Cl-].[Cl-]
active: [1] 5.49 µM and 9.69 µM | [2] 4.36 µM and 9.69 µM | [3] 4.9 µM and 2.73 µM | [7] 55.4 µM | [8] 50.9 µM and 56.6 µM

O=C(CCl)C(Cl)Cl
inactive: [9] | [5]
active: [1] 21.9 µM | [10] 13800 nM | [3] 24.6 µM | [4] 61.7 µM | [8] 40.5 µM

CC(C)(C)C(O)/C(=C\c1ccc(Cl)cc1Cl)n1cncn1 (stereo unspecified)
inactive: [5] | [7] | [8]
active: [1] 74 µM | [3] 58.7 µM | [4] 29.4 µM
